# Assay results reported in PubChem BioAssay (NCI).
# The panel holds about 79,000 compounds, 15% with a hit somewhere; the sample as a whole holds those more often. A number with no mark means an inactive call. Active and inactive are the calls of the source. Cut-off read from the data, not from the text of the source: active = growth inhibition above about 70%; inactive = the rest.
# Assays:
# [1] = NCI Yeast Anticancer Drug Screen. Data for the rad52 strain (AID 147);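 note: 0% = growth of vehicle-treated control cultures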; conditions: S. cerevisiae rad52 mutant growth inhibition, hits give high values
# Summary of the method: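 Yeast strain carrying a DNA damage repair alteration was exposed to test compounds. Growth inhibition was measured relative to vehicle-treated controls.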
# [2] = NCI Yeast Anticancer Drug Screen. Data for the wt1 strain (AID 149);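 note: 0% = growth of vehicle-treated wt1 cultures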; conditions: S. cerevisiae wt1 strain (SPY 50644) growth inhibition, hits give high values
# Summary of the method: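 wt1 yeast, compound-treated; % growth inhibition vs vehicle control.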
# [3] = NCI Yeast Anticancer Drug Screen. Data for the rad50EPP+ strain (AID 151);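 note: 0% = growth of vehicle-treated control cultures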; conditions: S. cerevisiae rad50 mutant strain, hits give high values
# Summary of the method: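 Yeast strain carrying rad50 alteration (rad50EPP+) exposed to compounds; growth inhibition measured relative to vehicle-treated controls.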
# [4] = NCI Yeast Anticancer Drug Screen. Data for the mgt1 strain (AID 153); conditions: S. cerevisiae mgt1 mutant growth inhibition, hits give high values
# Summary of the method: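 Yeast mgt1 strain (DNA repair/cell-cycle alteration panel) exposed to compounds; growth inhibition measured relative to vehicle-treated controls.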
# [5] = NCI Yeast Anticancer Drug Screen. Data for the rad50 strain (AID 155);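 note: 0% = growth of vehicle-only cultures of the same strain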; conditions: S. cerevisiae rad50 strain growth inhibition, hits give high values
# Summary of the method: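 Genetically altered yeast (DNA repair pathway); compound treatment; growth inhibition vs vehicle ctrl.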
# [6] = NCI Yeast Anticancer Drug Screen. Data for the mec2-1 strain (AID 157); conditions: S. cerevisiae mec2-1 strain, hits give high values
# Summary of the method: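 mec2-1 yeast strain, carrying an alteration in DNA damage repair or cell cycle control, was exposed to compounds; growth inhibition was measured relative to vehicle-treated controls.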
# [7] = NCI Yeast Anticancer Drug Screen. Data for the rad14 strain (AID 159);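 note: 0% = growth of vehicle-treated control cultures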; conditions: S. cerevisiae rad14 strain growth inhibition, hits give high values
# Summary of the method: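 Test compounds were applied to a repair-deficient yeast strain. Its growth was then compared with that of cultures given vehicle alone, and inhibition was expressed relative to those controls.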
# [8] = NCI Yeast Anticancer Drug Screen. Data for the sgs1 mgt1 strain (AID 161);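 note: 0% = growth of cultures given vehicle only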; conditions: S. cerevisiae sgs1 mgt1 strain, hits give high values
# Summary of the method: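 Percent growth inhibition was derived by comparing compound-exposed mutant yeast with vehicle-exposed cultures. The strain carries alterations in DNA damage repair.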
# [9] = NCI Yeast Anticancer Drug Screen. Data for the CLN2oe strain (AID 163);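 note: 0% = growth of vehicle-only control cultures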; conditions: S. cerevisiae CLN2oe strain, hits give high values
# Summary of the method: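 Yeast cells carrying a defined cell-cycle control alteration were exposed to test compounds. Growth inhibition was scored against vehicle-treated control cultures.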
# [10] = NCI Yeast Anticancer Drug Screen. Data for the cln2 rad14 strain (AID 165);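 note: 0% = growth equal to vehicle treated cultures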; conditions: S. cerevisiae cln2 rad14 strain, hits give high values
# Summary of the method: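 Yeast carrying cln2 and rad14 alterations (cell cycle control and DNA damage repair) were exposed to compounds. Growth inhibition was measured against vehicle-treated controls.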
# [11] = NCI Yeast Anticancer Drug Screen. Data for the bub3 strain (AID 167); conditions: S. cerevisiae bub3 mutant strain, hits give high values
# Summary of the method: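 Yeast carrying a defined mutation is treated with each compound, and growth is compared with that of vehicle-exposed cells to give inhibition.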
# [12] = NCI Yeast Anticancer Drug Screen. Data for the wt2 strain (AID 169);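 note: 0% = growth of vehicle-treated yeast cultures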; conditions: S. cerevisiae wt2 strain growth inhibition, hits give high values
# Summary of the method: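 Yeast cells were exposed to test compounds, and growth inhibition was measured relative to vehicle-treated controls.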
# [13] = NCI Yeast Anticancer Drug Screen. Data for the mlh1 strain (AID 171);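 note: 0% = growth of vehicle-treated control cultures of the same strain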; conditions: S. cerevisiae mlh1 strain growth inhibition, hits give high values
# Summary of the method: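 Yeast carrying a defined genetic alteration in DNA damage repair or cell cycle control were exposed to test compounds. Growth inhibition was measured relative to vehicle-treated controls.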
# [14] = NCI Yeast Anticancer Drug Screen. Data for the sgs1 strain (AID 173);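 note: 0% = growth of vehicle-only control cultures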; conditions: S. cerevisiae sgs1 mutant, hits give high values
# Summary of the method: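 Yeast mutant strains carrying defined defects in DNA damage repair or cell cycle control were exposed to test compounds. Growth inhibition was scored against vehicle-treated controls.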
# [15] = NCI Yeast Anticancer Drug Screen. Data for the mlh1 rad18 strain (AID 175); conditions: S. cerevisiae mlh1 rad18 strain growth inhibition, hits give high values
# Summary of the method: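 Growth inhibition of the yeast strain was measured after compound exposure and expressed relative to vehicle-treated controls. The strain carries defined defects in DNA damage repair.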
# [16] = NCI Yeast Anticancer Drug Screen. Data for the rad18 strain (AID 177); conditions: S. cerevisiae rad18 mutant growth inhibition, hits give high values
# Summary of the method: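 Yeast carrying a defined DNA damage repair alteration were exposed to compounds. Growth inhibition was expressed relative to vehicle-treated controls.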
# [17] = at 5.0 µM (retest, dose inferred, filed as 0.5)
# [18] = at 50.0 µM (retest, dose inferred, filed as 5.0)
compound,measurement,setting,value
N#CC(=C1C=CC(=NO)C=C1)c1ccccc1,growth inhibition,[1]; at 1.2 µM,6%
same,growth inhibition,[1]; at 3.7 µM,24%
same,growth inhibition,[1]; at 11.0 µM,98% (active)
same,growth inhibition,[1]; at 33.0 µM,99% (active)
same,growth inhibition,[1]; at 100.0 µM,99% (active)
same,growth inhibition,[2]; at 1.2 µM,3%
same,growth inhibition,[2]; at 3.7 µM,13%
same,growth inhibition,[2]; at 11.0 µM,99% (active)
same,growth inhibition,[2]; at 33.0 µM,99% (active)
same,growth inhibition,[2]; at 100.0 µM,99% (active)
same,growth inhibition,[3]; at 1.2 µM,24%
same,growth inhibition,[3]; at 3.7 µM,64%
same,growth inhibition,[3]; at 11.0 µM,96% (active)
same,growth inhibition,[3]; at 33.0 µM,99% (active)
same,growth inhibition,[3]; at 100.0 µM,98% (active)
same,growth inhibition,[4]; at 1.2 µM,1%
same,growth inhibition,[4]; at 3.7 µM,24%
same,growth inhibition,[4]; at 11.0 µM,99% (active)
same,growth inhibition,[4]; at 33.0 µM,99% (active)
same,growth inhibition,[4]; at 100.0 µM,99% (active)
same,growth inhibition,[5]; at 1.2 µM,4%
same,growth inhibition,[5]; at 3.7 µM,26%
same,growth inhibition,[5]; [17],30%
same,growth inhibition,[5]; at 11.0 µM,98% (active)
same,growth inhibition,[5]; at 33.0 µM,99% (active)
same,growth inhibition,[5]; [18],99% (active)
same,growth inhibition,[5]; at 50.0 µM,99.3% (active)
same,growth inhibition,[5]; at 100.0 µM,99% (active)
same,growth inhibition,[6]; at 1.2 µM,-3%
same,growth inhibition,[6]; at 3.7 µM,14%
same,growth inhibition,[6]; [17],19%
same,growth inhibition,[6]; at 11.0 µM,99% (active)
same,growth inhibition,[6]; at 33.0 µM,99% (active)
same,growth inhibition,[6]; [18],99% (active)
same,growth inhibition,[6]; at 50.0 µM,99.5% (active)
same,growth inhibition,[6]; at 100.0 µM,99% (active)
same,growth inhibition,[7]; at 1.2 µM,5%
same,growth inhibition,[7]; at 3.7 µM,24%
same,growth inhibition,[7]; at 11.0 µM,98% (active)
same,growth inhibition,[7]; at 33.0 µM,99% (active)
same,growth inhibition,[7]; at 100.0 µM,99% (active)
same,growth inhibition,[8]; [17],35%
same,growth inhibition,[8]; [18],99% (active)
same,growth inhibition,[8]; at 50.0 µM,99.4% (active)
same,growth inhibition,[9]; at 1.2 µM,2%
same,growth inhibition,[9]; at 3.7 µM,10%
same,growth inhibition,[9]; at 11.0 µM,97% (active)
same,growth inhibition,[9]; at 33.0 µM,99% (active)
same,growth inhibition,[9]; at 100.0 µM,99% (active)
same,growth inhibition,[10]; [17],-1%
same,growth inhibition,[10]; [18],99% (active)
same,growth inhibition,[10]; at 50.0 µM,99.2% (active)
same,growth inhibition,[11]; at 1.2 µM,-21%
same,growth inhibition,[11]; at 3.7 µM,-19%
same,growth inhibition,[11]; [17],35%
same,growth inhibition,[11]; at 11.0 µM,94% (active)
same,growth inhibition,[11]; at 33.0 µM,97% (active)
same,growth inhibition,[11]; [18],99% (active)
same,growth inhibition,[11]; at 50.0 µM,99.3% (active)
same,growth inhibition,[11]; at 100.0 µM,99% (active)
same,growth inhibition,[12]; at 1.2 µM,4%
same,growth inhibition,[12]; at 3.7 µM,41%
same,growth inhibition,[12]; at 11.0 µM,99% (active)
same,growth inhibition,[12]; at 33.0 µM,99% (active)
same,growth inhibition,[12]; at 100.0 µM,99% (active)
same,growth inhibition,[13]; at 1.2 µM,3%
same,growth inhibition,[13]; at 3.7 µM,15%
same,growth inhibition,[13]; at 11.0 µM,99% (active)
same,growth inhibition,[13]; at 33.0 µM,99% (active)
same,growth inhibition,[13]; at 100.0 µM,99% (active)
same,growth inhibition,[14]; at 1.2 µM,9%
same,growth inhibition,[14]; at 3.7 µM,50%
same,growth inhibition,[14]; at 11.0 µM,99% (active)
same,growth inhibition,[14]; at 33.0 µM,99% (active)
same,growth inhibition,[14]; at 100.0 µM,99% (active)
same,growth inhibition,[15]; [17],64%
same,growth inhibition,[15]; [18],99% (active)
same,growth inhibition,[15]; at 50.0 µM,99.4% (active)
same,growth inhibition,[16]; at 1.2 µM,12%
same,growth inhibition,[16]; at 3.7 µM,43%
same,growth inhibition,[16]; at 11.0 µM,99% (active)
same,growth inhibition,[16]; at 33.0 µM,99% (active)
same,growth inhibition,[16]; at 100.0 µM,99% (active)
NC(N)=NCCCS(=O)(=O)Nc1ccc(Nc2c3ccccc3nc3cc([N+](=O)[O-])ccc23)cc1,growth inhibition,[1]; at 1.2 µM,-26%
same,growth inhibition,[1]; at 3.7 µM,8%
same,growth inhibition,[1]; at 11.0 µM,36%
same,growth inhibition,[1]; at 33.0 µM,79% (active)
same,growth inhibition,[1]; at 100.0 µM,91% (active)
same,growth inhibition,[2]; at 1.2 µM,-20%
same,growth inhibition,[2]; at 3.7 µM,-18%
same,growth inhibition,[2]; at 11.0 µM,-26%
same,growth inhibition,[2]; at 33.0 µM,-15%
same,growth inhibition,[2]; at 100.0 µM,42%
same,growth inhibition,[3]; at 1.2 µM,-21%
same,growth inhibition,[3]; at 3.7 µM,-11%
same,growth inhibition,[3]; at 11.0 µM,17%
same,growth inhibition,[3]; at 33.0 µM,44%
same,growth inhibition,[3]; at 100.0 µM,68%
same,growth inhibition,[4]; at 1.2 µM,-24%
same,growth inhibition,[4]; at 3.7 µM,-29%
same,growth inhibition,[4]; at 11.0 µM,-10%
same,growth inhibition,[4]; at 33.0 µM,18%
same,growth inhibition,[4]; at 100.0 µM,65%
same,growth inhibition,[5]; at 1.2 µM,-4%
same,growth inhibition,[5]; at 3.7 µM,-4%
same,growth inhibition,[5]; [17],23%
same,growth inhibition,[5]; at 11.0 µM,44%
same,growth inhibition,[5]; at 33.0 µM,83% (active)
same,growth inhibition,[5]; [18],88% (active)
same,growth inhibition,[5]; at 50.0 µM,72.9% (active)
same,growth inhibition,[5]; at 100.0 µM,89% (active)
same,growth inhibition,[6]; at 1.2 µM,-37%
same,growth inhibition,[6]; at 3.7 µM,-32%
same,growth inhibition,[6]; [17],-22%
same,growth inhibition,[6]; at 11.0 µM,-26%
same,growth inhibition,[6]; at 33.0 µM,11%
same,growth inhibition,[6]; [18],74% (active)
same,growth inhibition,[6]; at 50.0 µM,60%
same,growth inhibition,[6]; at 100.0 µM,70% (active)
same,growth inhibition,[7]; at 1.2 µM,-10%
same,growth inhibition,[7]; at 3.7 µM,-1%
same,growth inhibition,[7]; at 11.0 µM,-1%
same,growth inhibition,[7]; at 33.0 µM,31%
same,growth inhibition,[7]; at 100.0 µM,81% (active)
same,growth inhibition,[8]; [17],20%
same,growth inhibition,[8]; [18],83% (active)
same,growth inhibition,[8]; at 50.0 µM,63.1%
same,growth inhibition,[9]; at 1.2 µM,-65%
same,growth inhibition,[9]; at 3.7 µM,-47%
same,growth inhibition,[9]; at 11.0 µM,-51%
same,growth inhibition,[9]; at 33.0 µM,-11%
same,growth inhibition,[9]; at 100.0 µM,49%
same,growth inhibition,[10]; [17],-18%
same,growth inhibition,[10]; [18],66%
same,growth inhibition,[10]; at 50.0 µM,47.4%
same,growth inhibition,[11]; at 1.2 µM,0%
same,growth inhibition,[11]; at 3.7 µM,0%
same,growth inhibition,[11]; [17],11%
same,growth inhibition,[11]; at 11.0 µM,-10%
same,growth inhibition,[11]; at 33.0 µM,3%
same,growth inhibition,[11]; [18],70% (active)
same,growth inhibition,[11]; at 50.0 µM,57.8%
same,growth inhibition,[11]; at 100.0 µM,74% (active)
same,growth inhibition,[12]; at 1.2 µM,-49%
same,growth inhibition,[12]; at 3.7 µM,-58%
same,growth inhibition,[12]; at 11.0 µM,-77%
same,growth inhibition,[12]; at 33.0 µM,23%
same,growth inhibition,[12]; at 100.0 µM,50%
same,growth inhibition,[13]; at 1.2 µM,-20%
same,growth inhibition,[13]; at 3.7 µM,-10%
same,growth inhibition,[13]; at 11.0 µM,3%
same,growth inhibition,[13]; at 33.0 µM,32%
same,growth inhibition,[13]; at 100.0 µM,81% (active)
same,growth inhibition,[14]; at 1.2 µM,29%
same,growth inhibition,[14]; at 3.7 µM,1%
same,growth inhibition,[14]; at 11.0 µM,-13%
same,growth inhibition,[14]; at 33.0 µM,23%
same,growth inhibition,[14]; at 100.0 µM,69%
same,growth inhibition,[16]; at 1.2 µM,-28%
same,growth inhibition,[16]; at 3.7 µM,-39%
same,growth inhibition,[16]; at 11.0 µM,-41%
same,growth inhibition,[16]; at 33.0 µM,-13%
same,growth inhibition,[16]; at 100.0 µM,74% (active)
